Source: paper PMC10726135, “HNF4α isoforms regulate the circadian balance between carbohydrate and lipid metabolism in the liver”
Over roughly 18,000 sequences, “log2 normalized intensity” has its median near 0.39; the highest 2% begin near 6.6. This is one part of a sample in which the highest values are shown more often than they occur.

molecular target: T1, HNF4alpha2 (COS-7 nuclear extract) (Homo sapiens, UniProt P41235 1-474); assay: protein-binding microarray; COS-7 nuclear extract on double-stranded Agilent 4x180k PBM; binding buffer, salt, pH and temperature not given in the material; high values mean tight binding; settings: chain copies: 2; label: 3' end of strand 1 on the slide; dsDNA, one strand shown
T1 sequence: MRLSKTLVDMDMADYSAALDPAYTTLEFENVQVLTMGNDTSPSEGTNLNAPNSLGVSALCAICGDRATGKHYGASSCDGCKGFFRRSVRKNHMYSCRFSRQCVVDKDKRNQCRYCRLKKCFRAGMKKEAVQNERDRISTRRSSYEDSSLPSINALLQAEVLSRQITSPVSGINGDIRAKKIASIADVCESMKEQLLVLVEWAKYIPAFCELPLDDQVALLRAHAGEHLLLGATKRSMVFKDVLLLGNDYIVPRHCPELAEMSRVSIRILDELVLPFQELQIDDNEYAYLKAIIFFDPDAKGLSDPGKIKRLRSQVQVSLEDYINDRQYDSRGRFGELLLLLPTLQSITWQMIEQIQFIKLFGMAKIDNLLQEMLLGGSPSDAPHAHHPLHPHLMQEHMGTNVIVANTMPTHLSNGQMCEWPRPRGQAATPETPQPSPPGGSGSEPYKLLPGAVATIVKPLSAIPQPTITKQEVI
Summary of the method: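 COS-7 cells were transiently transfected by CaPO4 with an expression vector for a human HNF4α isoform, and nuclear extracts were prepared from them. The extracts were applied to a custom Agilent SurePrint G3 4x180k array of double-stranded ~60-nt oligonucleotides, with ~44,000 test sequences spotted in quadruplicate. An Agilent G2565CA scanner imaged bound HNF4α at 2-µm resolution. Binding signal is the background-corrected, normalized gProcessedSignal from Agilent software.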

Row | Sequence | binding signal [log2 normalized intensity]
1 | CATGACCTTTGGACTGTGACCCCACCTCTCGCCTAGGGAGATTAGAGTATCGGTCGA | 7.45
2 | CGGGTGAAGGTTAAATAGCTCATTAAGCTTGCCTAGGGAGATTAGAGTATCGGTCGA | -0.974
3 | CAAAGCATAGCAAGAGTGACCTTTGCTCCAGCCTAGGGAGATTAGAGTATCGGTCGA | 8.97
4 | CCTTTGGTCTAAACCTACTTAGATCAAGATGCCTAGGGAGATTAGAGTATCGGTCGA | -0.394
5 | GAGGCCAGTTTGACCTTTGCATTCTTACCCGCCTAGGGAGATTAGAGTATCGGTCGA | 5.97
6 | ATATCTATATGTTTACATATCACTGTACTCGCCTAGGGAGATTAGAGTATCGGTCGA | 2.08
7 | CTGCCAAATATTGGGCAATGCTAGGTCTTTGCCTAGGGAGATTAGAGTATCGGTCGA | -0.788
8 | GGTCAAAGGTCAGTTTCTTTAAGACAAGTGGCCTAGGGAGATTAGAGTATCGGTCGA | 5.53
9 | AGCAGTCTGAGTAGGAAAGACTTGCTCATTGCCTAGGGAGATTAGAGTATCGGTCGA | -0.18
10 | AGAAGTTGGACTTTGTACATTCCAAATACGGCCTAGGGAGATTAGAGTATCGGTCGA | 6.88
11 | CTCCTGTTTGTATTCCTTGTCCTTGACCCTGCCTAGGGAGATTAGAGTATCGGTCGA | 4.35
12 | AGGCTGGGGCCCCATCGACCTTTGCTCCCGGCCTAGGGAGATTAGAGTATCGGTCGA | 9.6
13 | GAAAAGGCCTGACCTTTGCCCTCTGGCCCTGCCTAGGGAGATTAGAGTATCGGTCGA | 9.1
14 | TGCAGCCCTGCCACTCTTTTTTAGACTTTGGCCTAGGGAGATTAGAGTATCGGTCGA | 3.72
15 | TATGACCTTTGCTTTTCAAGATTTTACCTAGCCTAGGGAGATTAGAGTATCGGTCGA | 2.14
16 | GCATTAACATCAACATGGACTTTGAGTCATGCCTAGGGAGATTAGAGTATCGGTCGA | 6.21
17 | AGGCCCTCGGCATCATGCCCTTTGGCCCCCGCCTAGGGAGATTAGAGTATCGGTCGA | 7.28
18 | ACTTTGGGGAAATGACCTTTGTCCAGCTGTGCCTAGGGAGATTAGAGTATCGGTCGA | 6.74
19 | CTTAAAGGCCTGTGTCGATGTTAACGCTAAGCCTAGGGAGATTAGAGTATCGGTCGA | -0.828
20 | GTCCACACATTCCTAGACCTTTGACCTTTAGCCTAGGGAGATTAGAGTATCGGTCGA | 8.13
21 | GAGAGTTCCCTTGGAATGCCAGATGACCTTGCCTAGGGAGATTAGAGTATCGGTCGA | 4.14
22 | GCCACCCATCAGTGGACTTTGACCTTGTTTGCCTAGGGAGATTAGAGTATCGGTCGA | 10.6

Row | Sequence | binding signal [log2 normalized intensity]
23 | ATTTGAGGGTGACACTGCTCTCTCCAGGGGGCCTAGGGAGATTAGAGTATCGGTCGA | -0.738
24 | ACTCATTTCACATTGGTGCCCTTTGCCTTTGCCTAGGGAGATTAGAGTATCGGTCGA | 3.97
25 | AGCTGTGTGCTCCTGTAGAATGACCCCCTGGCCTAGGGAGATTAGAGTATCGGTCGA | 5.17
26 | TGGTACTATGACCTTTCACCTTTTAGCTTGGCCTAGGGAGATTAGAGTATCGGTCGA | 5.81
27 | CACATGCTATTATTTTCCATCAGTGGACTTGCCTAGGGAGATTAGAGTATCGGTCGA | 3.5
28 | GCCCTTCCCCCCTCTGCAGCCTTACCCAGTGCCTAGGGAGATTAGAGTATCGGTCGA | 4.59
29 | CCCTACTGTACCCTATGCACCCCACAGTGCGCCTAGGGAGATTAGAGTATCGGTCGA | 2.11
30 | CCTCTGCATTTGCTCCCTGACTTGGTTTACGCCTAGGGAGATTAGAGTATCGGTCGA | 1.67
31 | CTCCTCTCCAGCCCATCCTAAGCCCCAGGGGCCTAGGGAGATTAGAGTATCGGTCGA | 1.15
32 | CTTTCTATCAGCTCTCCGTGGACTTTGCCCGCCTAGGGAGATTAGAGTATCGGTCGA | 9.49
33 | GATGATCATGGCTCACTGCACCTTGACCTCGCCTAGGGAGATTAGAGTATCGGTCGA | 7.34
34 | GGACCGCAGGGGGCTCCCGGACCCTGACTCGCCTAGGGAGATTAGAGTATCGGTCGA | 0.458
35 | AACTTTGTTTGAGTTCCAAAGTCCATGTTCGCCTAGGGAGATTAGAGTATCGGTCGA | 6.61
36 | TCTTCTTCTGGGGACTTCGGTCTTTTTTCTGCCTAGGGAGATTAGAGTATCGGTCGA | 2.18
37 | TATCTGGTTCAAAGGTCATTTCTGCTTGCAGCCTAGGGAGATTAGAGTATCGGTCGA | 5.75
38 | GGTATGTTTGTGATATTGTGAAATATATATGCCTAGGGAGATTAGAGTATCGGTCGA | 2.03
39 | CTGAATAAAACAAACTCATTTTGATCTTTGGCCTAGGGAGATTAGAGTATCGGTCGA | 2.24
40 | AAGGCTGTCACACTGGCCTTTGCCCTCGCTGCCTAGGGAGATTAGAGTATCGGTCGA | 4.98
41 | TCAAAGGTCAGAAAAAGCTGACGCCCCACCGCCTAGGGAGATTAGAGTATCGGTCGA | 3.28
42 | ATTCATTCCCTAAGATTCTGGTCAAAGGTCGCCTAGGGAGATTAGAGTATCGGTCGA | 7.3
43 | TGGGCCCACAGATGATCAAAGGTCAGTCTTGCCTAGGGAGATTAGAGTATCGGTCGA | 6.53
44 | GTGACCTTTGACCTCTGGCCTTTGCAGTTAGCCTAGGGAGATTAGAGTATCGGTCGA | 8.21

Row | Sequence | binding signal [log2 normalized intensity]
45 | CAGCAATCACCTACCCCCAGATTCTCTGTTGCCTAGGGAGATTAGAGTATCGGTCGA | 2.35
46 | CCAAACAGAACAAAGTCCAGTAAGGACAGTGCCTAGGGAGATTAGAGTATCGGTCGA | 2.51
47 | GGGTGGGGTGCTGCCTTTCCTGTGACTTTTGCCTAGGGAGATTAGAGTATCGGTCGA | 1.74
48 | TCAAATATTTGGATAATGTGCCCTTTGTACGCCTAGGGAGATTAGAGTATCGGTCGA | 6.6
49 | GAGCTTTTACCTCAAATAAAGGTCAGAGTCGCCTAGGGAGATTAGAGTATCGGTCGA | 1.79
50 | AGGCTGTCAGAGTGCTGCATGCAAAAAGGCGCCTAGGGAGATTAGAGTATCGGTCGA | -0.743
51 | TCTTCAGGCTGGGGCCCCATCGACCTTTGCGCCTAGGGAGATTAGAGTATCGGTCGA | 6.79
52 | AGGAATTCTGATCTTTGACCTCTCCAGGGTGCCTAGGGAGATTAGAGTATCGGTCGA | 5.99
53 | TCTAAGACATAACACAGGTGACCTTTGCTCGCCTAGGGAGATTAGAGTATCGGTCGA | 8.37
54 | GCTGTGTCCCACAGGGAAAGTATGGGTCAGGCCTAGGGAGATTAGAGTATCGGTCGA | 1.12
55 | CATCTTTGAGCTGGATGACCTTTGTCCTGGGCCTAGGGAGATTAGAGTATCGGTCGA | 8.57
56 | TCTGCAGACATGGACTCTGGGATCTCAGGGGCCTAGGGAGATTAGAGTATCGGTCGA | 1.24
57 | TGTGTTTCCACAAACACAGATCAGATATGAGCCTAGGGAGATTAGAGTATCGGTCGA | -0.462
58 | GTGACCTTTGACCTCAGAGAGCCGGAAACTGCCTAGGGAGATTAGAGTATCGGTCGA | 7.21
59 | TCTGTGTGTATGTGTGTGTACACATTGATAGCCTAGGGAGATTAGAGTATCGGTCGA | 2.42
60 | TAACCCTACAGTCCTGCCACATCCCCCACAGCCTAGGGAGATTAGAGTATCGGTCGA | 4.26
61 | GTTATGAGTCTGTTGTCTAACATTTTTGACGCCTAGGGAGATTAGAGTATCGGTCGA | 0.629
62 | TTCTGATCTTTGACCTCTCCAGGGTCCTTGGCCTAGGGAGATTAGAGTATCGGTCGA | 4.73
63 | TAGGAGACTGTCTTAGGAAAGAACAGGTCAGCCTAGGGAGATTAGAGTATCGGTCGA | 1.14
64 | CCTCCATTAACTAACCTTTGAACCAGATGGGCCTAGGGAGATTAGAGTATCGGTCGA | 4.77
65 | AAACTTTAGTAGTCCAAAGCTCAGATTGCCGCCTAGGGAGATTAGAGTATCGGTCGA | 0.566
66 | CGCCGGGCGCCGCTCTGAGTGACCTTTCACGCCTAGGGAGATTAGAGTATCGGTCGA | 4.57

Row | Sequence | binding signal [log2 normalized intensity]
67 | TTATATCAGAGGAATGTCTGACCAACCTGTGCCTAGGGAGATTAGAGTATCGGTCGA | 0.0786
68 | GCCAGGACAAAGGTCCTGTGGCCTGGGGAGGCCTAGGGAGATTAGAGTATCGGTCGA | 0.557
69 | TGGTGCTATCTTTGCTCACTGTAACCTTTGGCCTAGGGAGATTAGAGTATCGGTCGA | 3.78
70 | AAGCTCTGGAGTCCAAAGGTCAGCAAGCCTGCCTAGGGAGATTAGAGTATCGGTCGA | 7.73
71 | TTCTCTGTGACCTTTGGAAGGTGGGGGAGGGCCTAGGGAGATTAGAGTATCGGTCGA | 4.13
72 | CTGCTTGATAGCCATCTGGTGGACTTTGCTGCCTAGGGAGATTAGAGTATCGGTCGA | 5.26
73 | CCTTTGGACTGTCCTTTGCTAGATTCTTTCGCCTAGGGAGATTAGAGTATCGGTCGA | 2.01
74 | CGCATTTCTGCTTCTTCTCATTCTTGGAATGCCTAGGGAGATTAGAGTATCGGTCGA | 1.39
75 | TCTGCAGCAGATGGCCAGCCTTTGGACTTTGCCTAGGGAGATTAGAGTATCGGTCGA | 7.15
76 | ATCTAAGATTCCCCCTACCCTCAATATCTGGCCTAGGGAGATTAGAGTATCGGTCGA | 4.35
77 | GCAGTGGGACAAAGGTCACAGGAAAGGGACGCCTAGGGAGATTAGAGTATCGGTCGA | 4.13
78 | CTGAGATAGTCATTCTTCTACAGTGTTTACGCCTAGGGAGATTAGAGTATCGGTCGA | 0.901
79 | TCTTGGAATGTTGAACCTTTCTTTGTCTTTGCCTAGGGAGATTAGAGTATCGGTCGA | 2.24
80 | AGTGGAGAAATAACATTAATGGAAATGCCTGCCTAGGGAGATTAGAGTATCGGTCGA | -0.84
81 | AAGAGCTGAGGAAGTGCTGACCTTTGGTCTGCCTAGGGAGATTAGAGTATCGGTCGA | 7.29
82 | AGCCCCAACCCACTGTTGCCCCTTCCAAAGGCCTAGGGAGATTAGAGTATCGGTCGA | 4.68
83 | CTGGTGTAGTGGGGAGGGCATGGACTTTGGGCCTAGGGAGATTAGAGTATCGGTCGA | 5.45
84 | AATTTTTTTTTCTTATCTCACTGGATGTGTGCCTAGGGAGATTAGAGTATCGGTCGA | 2.22
85 | CATCTTTGAAGAGCACAGGGTCAGCAGATCGCCTAGGGAGATTAGAGTATCGGTCGA | 1.17
86 | AGTCCAGACAAGTCCCAAGTATTTTCAGCCGCCTAGGGAGATTAGAGTATCGGTCGA | -0.962
